An excerpt weighted towards active compounds, which were near 10% of everything screened.
SARS PLP yeast = qHTS of Yeast-based Assay for SARS-CoV PLP. S. cerevisiae expressing SARS-CoV PLpro, growth rescue. Potency, µM (top dose mostly 32.9 µM), usual class: activators. 330,000 compounds, 0.19% hits. AID 485353, 2010; note: nearly all actives have a fitted effect of over 55% in size
Pf growth 96h = Primary qHTS for delayed death inhibitors of the malarial parasite plastid, 96 hour incubation | P. falciparum luciferase reporter growth, 96 h | Potency, µM (highest dose often 28.7 µM), hits mostly inhibitors | 320,000 compounds, 6.9% hits; active = well fitted inhibition curve with a large enough effect; inconclusive = small, poorly fitted or top-dose-only effect, or another doubt; inactive = no such curve, though single readings can be large or run the other way
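Two-generation exposure (96 h) targets delayed-death phenotype. Reporter parasites carrying integrated firefly luciferase, in red cells at 2% hematocrit and 0.05% parasitemia final, kept at 37 C, 5% CO2; luminescence loss indicates inhibition.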
NS1 function inh = qHTS Assay for Inhibitors of Influenza NS1 Protein Function; 270,000 compounds, 0.4% hits; Potency, µM (titrated, usually from 46.1 µM); note: actives are rising curves; nearly all actives have a fitted effect of over 50% in size
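In this qHTS, NS1 from influenza A is expressed in budding yeast, where it slows growth. Cells are switched from glucose to 2% galactose medium (pH 6.0, -URA), treated with compound, and growth recovery is read at OD600.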
Pf growth 48h = Primary qHTS for delayed death inhibitors of the malarial parasite plastid, 48 hour incubation. P. falciparum luciferase growth in erythrocytes, 48 h. Potency, µM (top dose mostly 28.7 µM), usual class: inhibitors. 310,000 compounds, 5.9% hits. AID 504832, 2011; active = well fitted inhibition curve with a large enough effect; inconclusive = small, poorly fitted or top-dose-only effect, or another doubt; inactive = no such curve, though single readings can be large or run the other way
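Luciferase-expressing parasites in RBCs, 2% Hct / 0.1% parasitemia final; RPMI 1640 + 0.5% Albumax; 37 C, 5% CO2, one generation; luminescence read-out, lower signal = inhibition.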
Hits are given with their value. Unless noted, calls come from the whole dose curve.

For CCc1nnc(NC(=O)c2ccc(Cl)c(S(=O)(=O)N3CCc4ccccc43)c2)s1 the results were SARS PLP yeast inactive, Pf growth 96h inconclusive and NS1 function inh inactive.
Screening CNC1CCCN(c2c(F)cc3c(=O)c(C(=O)O)cn(C4CC4)c3c2OC)C1 (stereo unspecified) returned Pf growth 96h 4.26µM and Pf growth 48h 4.78µM.
`COc1ccc(NC(=O)C2CCN(S(C)(=O)=O)CC2)cc1OC` gave SARS PLP yeast inactive, Pf growth 96h inactive, NS1 function inh inactive and Pf growth 48h inactive.
For CC1=C(C(=O)N2CCOCC2)C(c2ccc(Br)cc2)NC(=S)N1c1ccccc1 (stereo unspecified) the results were SARS PLP yeast inactive, Pf growth 96h inactive and Pf growth 48h inactive.
Screening O=C(CCCc1nc2ccccc2s1)Nc1ccc(N2CCOCC2)cc1 returned SARS PLP yeast inactive, Pf growth 96h inactive and Pf growth 48h inactive.
O=C(O)c1ccc(S(=O)(=O)N2CCSCC2)cc1 was read as SARS PLP yeast inactive, Pf growth 96h inconclusive, NS1 function inh inactive and Pf growth 48h inactive.
CC1CCN(C(=O)CCNS(=O)(=O)c2ccc3c(c2)c(=O)n(C)c(=O)n3C)CC1 was read as SARS PLP yeast inactive, Pf growth 96h inactive, NS1 function inh inactive and Pf growth 48h inactive.
`Cc1nn(-c2ccccc2)c2c1C(O)n1c(nc3ccccc31)S2` (stereo unspecified) gave SARS PLP yeast inactive, Pf growth 96h inactive, NS1 function inh inactive and Pf growth 48h 1.7µM.
`CN1CCN(c2nc(N3CCN(CCO)CC3)nc3ccccc23)CC1` gave SARS PLP yeast inactive, Pf growth 96h inconclusive, NS1 function inh inactive and Pf growth 48h inactive.
CCOC(=O)C1=C(COC(=O)Cc2c(F)cccc2Cl)NC(=O)NC1C (stereo unspecified) was read as SARS PLP yeast inactive, Pf growth 96h inactive and Pf growth 48h inactive.
Screening O=S(=O)(/N=C(/Nc1cccc2ccccc12)c1ccccc1)c1ccccc1 returned SARS PLP yeast inactive, Pf growth 96h inactive, NS1 function inh inactive and Pf growth 48h inconclusive.
`CC(=O)N1CCN(S(=O)(=O)c2cccc(C(=O)OCc3ccc(C(C)(C)C)cc3)c2)CC1` gave SARS PLP yeast inactive, Pf growth 96h 9.3µM and Pf growth 48h 12µM.
For CCCCCCN(C(=O)CCCCCN1C(=O)NC(c2ccc(-c3ccccc3)cc2)C(C(=O)OCc2ccccc2)=C1C)C(C)C(=O)NCCCC (stereo unspecified) the results were SARS PLP yeast inactive, Pf growth 96h 4.7µM, NS1 function inh inactive and Pf growth 48h inconclusive.
Screening CCO[C@@H]1OC(C(=O)NCc2ccccc2)=C[C@H](c2cn(C(C)=O)c3ccccc23)[C@H]1CCCO returned SARS PLP yeast inactive, Pf growth 96h 4.15µM, NS1 function inh inactive and Pf growth 48h 5.22µM.
For O=C(CSc1nccn1-c1cccc(Cl)c1)NO the results were SARS PLP yeast inactive, Pf growth 96h inconclusive and Pf growth 48h 0.74µM.
COC(=O)C1Cc2ccccc2CN1S(=O)(=O)c1ccc(F)cc1 (stereo unspecified) was read as SARS PLP yeast inactive, Pf growth 96h 1.3µM, NS1 function inh inactive and Pf growth 48h inactive.
`COC(=O)c1cc(Nc2cc(C)nc3ncnn23)cc(C(=O)OC)c1` gave SARS PLP yeast inactive, Pf growth 96h inactive, NS1 function inh inconclusive and Pf growth 48h inactive.
COc1cc(N)c(Cl)cc1C(=O)N[C@@H]1CCN(CCCOc2ccc(F)cc2)C[C@@H]1OC was read as SARS PLP yeast inactive.
For CC(NCc1ccccc1O)C12CC3CC(CC(C3)C1)C2 (stereo unspecified) the results were SARS PLP yeast inactive, Pf growth 96h 0.1µM, NS1 function inh inactive and Pf growth 48h 0.066µM.
`CCOC(=O)c1[nH]c2c(c1-c1ccccc1)C(=O)CC(c1ccc(OC)c(OC)c1)C2` (stereo unspecified) gave SARS PLP yeast inactive, Pf growth 96h 10µM, NS1 function inh inactive and Pf growth 48h inconclusive.
For COc1ccc(Nc2nc(-c3cccc([N+](=O)[O-])c3)nc3ccccc23)cc1 the results were SARS PLP yeast inactive, Pf growth 96h inconclusive, NS1 function inh inactive and Pf growth 48h inconclusive.
`Cn1c(CCNC(=O)c2cccs2)nnc1SCC(=O)Nc1nc(-c2ccccc2)cs1` gave SARS PLP yeast inactive, Pf growth 96h inactive, NS1 function inh inactive and Pf growth 48h 7.38µM.
Screening CC(=O)OC1CCC2(C)C(COc3ccc4ccc(=O)oc4c3)C(C)(O)CCC2C1(C)C (stereo unspecified) returned SARS PLP yeast inactive, Pf growth 96h 9.3µM, NS1 function inh inactive and Pf growth 48h inconclusive.
Screening Cc1ccc(/C=c2\sc3nc(-c4ccccc4Br)nn3c2=O)o1 returned SARS PLP yeast inactive, Pf growth 96h 11.7µM, NS1 function inh inactive and Pf growth 48h inactive.
CCc1cc2c(SCC(=O)Nc3cc(C)on3)ncnc2s1 was read as SARS PLP yeast inactive, Pf growth 96h inactive, NS1 function inh inactive and Pf growth 48h inactive.
Screening CCNc1nc(NCC)nc(OCCOC(=O)c2ccccc2)n1 returned SARS PLP yeast inactive, Pf growth 96h inconclusive, NS1 function inh inactive and Pf growth 48h inactive.
Screening COc1ccc(OC)c(-n2c(SC)nnc2-c2c[nH]c3ccccc23)c1 returned SARS PLP yeast inactive, Pf growth 96h 4.1µM and NS1 function inh inactive.
COc1ccc(CNC(=O)c2ccc(-c3ccccc3)cc2)cc1 was read as SARS PLP yeast inactive, Pf growth 96h inactive, NS1 function inh inactive and Pf growth 48h inactive.
`CCN(CC(=O)Nc1cc(S(=O)(=O)N2CCOCC2)ccc1C)Cc1ccccc1` gave SARS PLP yeast inactive, Pf growth 96h inconclusive and Pf growth 48h inconclusive.
Screening COc1cc2c(cc1OC)C(c1cccc([N+](=O)[O-])c1)N(C(=O)c1ccccc1C(=O)O)CC2 (stereo unspecified) returned SARS PLP yeast inactive, Pf growth 96h inactive, NS1 function inh inactive and Pf growth 48h inconclusive.
`COc1ccc(NC(=O)Cc2c(C)n(C(=O)c3ccc(Cl)cc3)c3ccc(OC)cc23)cc1` gave SARS PLP yeast inactive, Pf growth 96h 3.29µM, NS1 function inh inactive and Pf growth 48h inconclusive.
Cc1cccc(C)c1Oc1nc(-c2ccccc2)ncc1S(=O)(=O)c1ccccc1 was read as SARS PLP yeast inactive, Pf growth 96h inconclusive, NS1 function inh inactive and Pf growth 48h 2.08µM.
For CCOc1ccc(N(C)S(=O)(=O)c2ccc3[nH]cc(C(=O)NCCOC)c(=O)c3c2)cc1 the results were SARS PLP yeast inactive, Pf growth 96h inactive and Pf growth 48h inconclusive.
Screening COc1ccc(OC)c(C2=NOC(C(=O)Nc3cccnc3)C2)c1 (stereo unspecified) returned SARS PLP yeast inactive, Pf growth 96h 12µM, NS1 function inh inactive and Pf growth 48h inactive.
`Cc1cc(N2CCN(c3ccccc3)CC2)nc2ccccc12` gave SARS PLP yeast inactive, Pf growth 96h inactive, NS1 function inh inactive and Pf growth 48h inactive.

Screening results (PubChem BioAssay)
